# From PubChem
# Rows were chosen to be rich in hits. Some 3.5% of all compounds tested hit in one or more screens of this group.
# 14-3-3 Bad inh: disrupts binding of bovine 14-3-3 zeta to phospho-Bad peptide. TR-FRET 14-3-3zeta/Dy647-pBad peptide displacement, 1 h. inhibition, % at 21.7 µM. 0.71% of 220,000 active. AID 781;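 active = inhibition above about 70%, limit read from the data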;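 also: 0% = full 14-3-3 plus peptide FRET controls and 100% = background without 14-3-3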
# eIF4E-4G inh: blocks eIF4E binding to eIF4G | TR-FRET eIF4E-eIF4GI(517-606) binding, 2 h | inhibition, % at 21.7 µM | 0.37% of 220,000 active;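 active = inhibition above about 30%, limit read from the data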;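 also: 0% = full FRET control wells and 100% = background wells lacking eIF4GI fragment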
# Mcl1-Noxa inh: disrupts binding of human Mcl-1 to Noxa peptide; TR-FRET Mcl-1/Noxa peptide binding, 2 h; inhibition, % at 21.7 µM; 1.5% of 220,000 active; Q07820;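 active = compounds that cut the protein-peptide binding signal by more than 50% relative to plate controls in a single-dose test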;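 also: His-tagged Mcl-1 with rhodamine Noxa BH3 peptide and terbium anti-His antibody; 0% = Mcl-1 plus Noxa peptide wells and 100% = peptide-only wells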
# Bim-Mcl-1: human Bim-Mcl-1 interaction inhibition. 0.1% of 190,000 active. Q07820. Bead-based flow cytometry, Bim peptide-Mcl-1 binding. inhibition, % at 10 µM; in the data active = inhibition above about 40%;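 also: 0% = no compound tracer wells and 100% = peptide blocker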
# Mcl1-Bid inh: Mcl-1/Bid interaction inhibition | Q07820 | TR-FRET Mcl-1/Bid-Dy647 peptide binding, 1536-well | inhibition, % at 21.7 µM | 0.97% of 220,000 active | AID 1021;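 active = compounds that cut the binding signal by more than half at the single screening dose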;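 also: His-tagged Mcl-1 with europium anti-His antibody binding Bid BH3 peptide; 0% = Mcl-1 plus peptide wells and 100% = peptide-only wells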
# Hck Nef HTS: blocks Nef-activated human Hck kinase; Recombinant Hck-YEEI plus Nef, Z-Lyte FRET kinase assay; inhibition, % at 20 µM; 0.68% of 220,000 active;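 active = Hck-Nef kinase inhibition above about 50%, limit read from the data; inactive = inhibition below that limit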;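 also: 0% = DMSO with Hck plus Nef and 100% = Hck alone without Nef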
# Target sequence (P08631 whole entry, looked up): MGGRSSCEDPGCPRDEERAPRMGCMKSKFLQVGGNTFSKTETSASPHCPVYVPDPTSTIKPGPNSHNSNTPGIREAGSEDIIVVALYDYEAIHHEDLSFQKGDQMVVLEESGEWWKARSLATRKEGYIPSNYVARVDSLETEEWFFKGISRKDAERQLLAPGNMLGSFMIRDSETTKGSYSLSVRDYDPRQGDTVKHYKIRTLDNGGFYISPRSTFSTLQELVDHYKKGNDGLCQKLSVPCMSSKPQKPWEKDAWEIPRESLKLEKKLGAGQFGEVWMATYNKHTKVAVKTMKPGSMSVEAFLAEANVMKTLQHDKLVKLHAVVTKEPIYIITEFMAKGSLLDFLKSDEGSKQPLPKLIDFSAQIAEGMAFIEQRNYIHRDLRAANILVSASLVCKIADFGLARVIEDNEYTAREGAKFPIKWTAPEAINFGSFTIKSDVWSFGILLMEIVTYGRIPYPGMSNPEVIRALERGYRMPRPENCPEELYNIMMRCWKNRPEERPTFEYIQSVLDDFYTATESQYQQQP
# Active calls of the source: *; / = no result given; [ ] = remark or other dose.
SMILES,14-3-3 Bad inh,eIF4E-4G inh,Mcl1-Noxa inh,Bim-Mcl-1,Mcl1-Bid inh,Hck Nef HTS
CC(Sc1ccc2nnc(-c3ccc(F)cc3)n2n1)C(=O)O (stereo unspecified),9,14,10,-5,-26,-2
CCC(C)NC(=O)Cn1cc(S(=O)(=O)N2CCN(c3ccccc3F)CC2)c2ccccc2c1=O (stereo unspecified),7,5,-27,-2,-22,17
C=CCSC1=Nc2sccc2C2=NC(=O)CN12,18,12,56*,0,22,1
CC1CCCCN1C(=O)Cn1c(=O)n(-c2ccc(F)cc2)c(=O)c2sccc21 (stereo unspecified),-12,75*,4,-1,-20,-10
CCCN1CCN(c2nc(-c3cccs3)nc3ccccc23)CC1,-8,4,53*,-2,-11,5
Cc1ccc(-c2csc(Nc3ccc(S(N)(=O)=O)cc3)n2)o1,-5,1,64*,6,-43,15
CC1N(C)c2cccc3cccc(c23)N1C,-5,27,63*,11,-11,8
CCSc1nnc(NC(=O)C(Cc2ccccc2)n2cccc2)s1 (stereo unspecified),3,2,28,0,64*,7
CC(C)CC(=O)N1CCN(CC2CC=CCC2)CC1 (stereo unspecified),77*,4,38,0,57*,5
O=C1NC(=S)S/C1=C\c1ccc(SCc2ccccc2)o1,-6,19,81*,0,-17,6
C=CCN1C=C2C(=O)C(C)(OC(=O)CC)C(=O)C=C2C=C1CCCC (stereo unspecified),-7,97*,15,/,-85,20
CSc1ccccc1NC(=O)c1cc2ncc(Br)cn2n1,25,9,59*,-1,-19,-13
CCCCN(C)CCNC(=O)CCNC(=O)Cn1ccc2ccccc2c1=O,-9,2,6,0,-28,-4
O=C(CC12CC3CC(CC(C3)C1)C2)NCC(c1ccc(F)cc1)N1CCOCC1 (stereo unspecified),13,0,15,-1,-5,26
Cc1c(Br)c([N+](=O)[O-])nn1CC(=O)NCC1CCCO1 (stereo unspecified),-4,1,2,1,4,18
O=C(NC(=S)Nc1ccc(-c2ccc(CO)o2)cc1)c1cccs1,3,-1,63*,-3,-20,31
O=C(/N=C1\NC(=O)C(F)(C(F)(F)F)S1)NC1CCCCC1 (stereo unspecified),42,44*,34,0,-4,/
COCCn1ccc(O)c(Cc2ccc(Cl)cc2)c1=O,-14,3,-6,-1,-14,-1
COc1ccc(-c2ncncc2-c2ccc(Cl)cc2)c(O)c1,-4,83*,-9,/,-22,12
O=C(O)CC12CC3CC(C1)CC(n1ncc(NCc4ccccc4Cl)c(Cl)c1=O)(C3)C2,2,-4,19,/,57*,9
COc1ccc(CCNc2ccncn2)cc1,72*,-1,5,0,0,1
CC/C(=C/c1sc2ccc(C)cc2[n+]1CCCS(=O)(=O)[O-])SC,-2,-6,-3,0,-20,27
S=C(NNc1ccnc2cc(Cl)ccc12)Nc1ccccc1Cl,-16,-4,62*,-3,-35,5
Cc1ccc(CNC(=O)c2ccc3nc4[nH]c5ccccc5c4nc3c2)cc1,37,2,15,0,68*,10
CCN1C(=O)/C(=C2\SC(=S)N(CCCOC)C2=O)c2ccccc21,-9,-25,13,1,-8,0
SMILES,14-3-3 Bad inh,eIF4E-4G inh,Mcl1-Noxa inh,Bim-Mcl-1,Mcl1-Bid inh,Hck Nef HTS
COc1ccc(CN2CCN(c3ccccn3)CC2)cc1OCc1ccccc1,70*,4,8,-2,3,-2
CN1CCCC1CCNC1C2CC3CC(C2)CC1C3 (stereo unspecified),40,-2,9,-3,10,2
O=C(COC(=O)C1CC(=O)N(Cc2ccco2)C1)c1ccc(OC(=O)c2ccco2)cc1 (stereo unspecified),4,5,55*,-4,-9,-2
O=C(Oc1ccc(=O)n(-c2ccccc2)n1)c1cccc(Cl)c1,35,33*,7,-10,6,0
COc1ccc2nc(COC(=O)c3ccco3)c(C(C)=O)[n+]([O-])c2c1,86*[fluorescence artefact?],-3,5,3,-22,6
Cc1c(C(=O)Oc2ccc(-c3cnc4ccccc4n3)cc2)cccc1[N+](=O)[O-],21,5,67*,-8,50,5
CSCCC(NS(=O)(=O)c1ccc(Cl)c(Cl)c1)C(=O)O (stereo unspecified),-9,-1,9,0,-33,7
N#Cc1c(NC(=O)c2cccc(S(=O)(=O)Nc3ccc(C(=O)O)cc3)c2)sc2c1CCCC2,6,7,77*,/,1,2
CC(=O)OCCCNc1cc(Sc2ccc(C)cc2)c2nonc2c1[N+](=O)[O-],0,2,10,0,-6,3
COc1cccc(NC(=S)N(CCN(C)C)C(C)c2ccncc2)c1 (stereo unspecified),31,-3,35,/,-14,20
CC(C)NC(=O)c1ccc2c(c1)S(=O)(=O)c1ccccc1C2=O,-5,-4,4,-4,-14,1
C=CC(=O)NCC1OCCc2ccccc21 (stereo unspecified),-10,3,-5,-3,-29,17
Brc1ccc(-c2nc(N/N=C/c3cccnc3)c3ccccc3n2)cc1,38,-44,47,-1,50,-4
Cc1[nH]c(C)c2c(=O)[nH]ncc12,0,6,-13,/,-25,24
CCOC(=O)C1CCN(Cc2ccc(F)cc2F)CC1,76*,1,6,3,15,-3
CC(=O)Nc1cccc(OCc2ccc(S(=O)(=O)Cc3ccccc3)cc2)c1,8,-1,8,-3,-15,-20
Cc1nn(C)c(C)c1CS(=O)(=O)c1ccccc1,-5,0,14,-3,-13,12
CCCCc1cc(=O)oc2c(CN(C)C)c(O)c(Cl)cc12,/,/,6,1,-37,117*
CCN(c1ccc(NC(=O)COC(=O)c2ccc(C)c(S(=O)(=O)N3CCOCC3)c2)cc1)C(C)C,0,5,74*,-6,24,3
Cc1cc(C)cc(Nc2nc(-c3ccc(S(=O)(=O)N4CCCC4)cc3)cs2)c1,0,15,-5,-1,-29,5
CC(C)(C)C(=O)Nc1ccccc1C(=O)OCC(=O)c1ccc2c(c1)OCCO2,-4,-4,-4,2,-14,1
O=C(Nc1ccc(F)cc1)c1nc2c(nnn2Cc2cccc3ccccc23)c(=O)[nH]1,-10,-3,15,/,-47,20
O=S(=O)(Nc1ccc2cn[nH]c2c1)c1ccc(Cl)s1,85*,0,0,0,-26,-10
O=C(CN(Cc1cccs1)C(=O)CNS(=O)(=O)c1ccc(F)cc1)NCC1CCCO1 (stereo unspecified),-9,3,13,0,-25,-20
Cc1ccc(OCCC(=O)O)cc1,1,6,-9,/,-13,1
